# Screening results deposited in PubChem by National Center for Advancing Translational Sciences (NCATS).
# Shown are actives, neighbours in structure and some others; about 19% of the full set was active somewhere.
# KB-V1 MDR tox: qHTS assay for MDR1-selective chemotherapeutics: Primary screen using the drug-selected MDR subline cells KB-V1 | KB-V1 MDR cells viability, CellTiter-Glo, 72 h | Potency, µM (top dose mostly 46.1 µM), hits mostly cytotoxic | hit rate 3.4% among 400,000; note: nearly all actives have a fitted effect of over 60% in size
#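 KB-V1, DMEM (no phenol red) + 10% FBS; cpd pin-transferred, titration series; 72 h, 37 degrees C; CellTiter-Glo, luminescence. Data normalized, curve-fit.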
# TDP1 cell noCPT: qHTS for Inhibitors of human tyrosyl-DNA phosphodiesterase 1 (TDP1): qHTS in cells in absence of CPT; DT40 Tdp1-/- hTDP1 cells, no CPT, ATP luminescence, 48 h; Potency, µM (doses to about 46.2 µM), for the others: at the top dose activity change, negative = growth inhibition, most hits filed as inhibitors; hit rate 15% among 420,000; note: nearly all actives have a fitted effect of over 55% in size
#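 Luminescent ATP content (CellTiter-Glo) served as the growth readout. Knockout chicken DT40 cells expressing human TDP1 were exposed to compounds without camptothecin for a minimum 48 hr at 37 °C.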
# TDP1 cell CPT: qHTS for Inhibitors of human tyrosyl-DNA phosphodiesterase 1 (TDP1): qHTS in cells in presence of CPT | Potency, µM (series often up to 46.2 µM), for the others: at the highest dose activity change, negative = growth inhibition, usual class: inhibitors | hit rate 12% among 420,000 | chicken DT40 Tdp1-/-;hTDP1 cells + 20 nM CPT, ATP luminescence, 48 h; note: nearly all actives have a fitted effect of over 55% in size
#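 Cell growth measured by CellTiter-Glo luminescence after a minimum 48 h, 37 C compound exposure with 20 nM CPT in Tdp1-knockout DT40 cells stably expressing hTDP1, seeded 400/well; qHTS titration format.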
# HT1080-NT tox: qHTS for induction of synthetic lethality in tumor cells producing 2HG: qHTS for the HT-1080-NT fibrosarcoma cell line. HT-1080-NT fibrosarcoma viability, CellTiter-Glo ATP luminescence, 48 h. AID 686970, 2013. Potency, µM (titrated, usually from 46.1 µM), inactives show at the top dose activity, negative = less viability, actives largely listed as cytotoxic. hit rate 1.6% among 360,000;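 note: NT is the 2HG producing partner of a matched IDH1 knockdown line; 0% = DMSO-treated cells and -100% = media-only wells without cells; nearly all actives have a fitted effect of over 55% in size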
#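 Viability by CellTiter-Glo luminescence after 48 h compound exposure at 37C of HT-1080-NT cells (750/well, RPMI, 5% FBS). % activity scaled between DMSO wells and medium-only wells, then curve-fitted and categorized by curve class.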
# HT1080 IDH1KD tx: qHTS for induction of synthetic lethality in tumor cells producing 2HG: qHTS for the HT-1080-IDH1KD cell line | HT-1080 IDH1 knockdown viability, ATP luminescence, 48 h | Potency, µM (titrated, usually from 46.1 µM), inactives show top-dose activity, negative = toxicity, most hits filed as cytotoxic | hit rate 2% among 360,000;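 note: 0% = DMSO wells and -100% = cell-free medium wells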
#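 Using the IDH1-knockdown HT-1080 line run in the same batch and compound series as the NT line, viability after 48 h at 37 °C was determined by CellTiter-Glo luminescence and expressed as % activity.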
# KB-3-1 cytotox: qHTS assay for MDR1-selective chemotherapeutics: Primary screen using the parental adenocarcinoma cell KB-3-1. Potency, µM (series often up to 46.1 µM), most hits filed as cytotoxic. KB-3-1 viability, CellTiter-Glo ATP luminescence, 72 h. hit rate 1.4% among 400,000. AID 1347075, 2019; note: nearly all actives have a fitted effect of over 60% in size
#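 KB-3-1 parental drug-naive adenocarcinoma cells in DMEM/10% FBS, incubated 72 h at 37 C with pin-transferred compounds across a concentration series. Viability by CellTiter-Glo luminescence; concentration-response curves fitted after normalization.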
# An asterisk follows results filed as active; i = inactive; ? = inconclusive; . = not tested or not shown. Calls come from the whole dose curve; as a rule, active = well fitted curve in the direction sought with a large enough effect; inconclusive = small, poorly fitted or top-dose-only effect, or another doubt; inactive = no such curve, though single readings can be large; an effect the other way counts as inactive or inconclusive. Unless noted, % is set by controls: 0 for no effect and ±100 for the full control effect; potency is the fitted concentration of half-maximal effect.
SMILES,KB-V1 MDR tox,TDP1 cell noCPT,TDP1 cell CPT,HT1080-NT tox,HT1080 IDH1KD tx,KB-3-1 cytotox
COc1cc(OC)cc(C(=O)N2CCCC(c3nc(-c4ccc(C)o4)no3)C2)c1 (stereo not drawn),?,?,-8.6%,-6.1%,-3.1%,i
Cc1cc(Cl)c(S(=O)(=O)NC2CCCCC2)cc1OCC(=O)Nc1nncs1,i,23.1µM*,25.9µM*,-9.1%,?,i
COc1cccc(C(=O)NCc2ccc(N3CCN(C(=O)OC(C)(C)C)CC3)cc2)c1,i,?,?,0.4%,-4.5%,i
CCn1ccnc1CN1CCCC(CO)(Cc2cccc(OC)c2)C1 (stereo not drawn),?,?,-22.1%,4.8%,5.5%,i
CCOC(=O)c1cccc(NC(=O)c2cc3cc4ccc(C)cc4nc3o2)c1,i,-16.7%,-4.8%,.,.,i
O=C(NC(=S)N1CCN(c2ccc([N+](=O)[O-])cc2Cl)CC1)c1ccco1,20.6µM*,16.4µM*,20.6µM*,5.2%,-0.3%,i
COc1cc(NC(=O)CSc2cc(=O)n(C)c3ccccc23)cc(OC)c1OC,i,?,10.3µM*,.,.,i
CCN(CC)CCCNC(=O)Cn1nc(N2CCN(c3ccccc3OC)CC2)ccc1=O,i,?,-28.2%,.,.,i
Cc1ccccc1C(=O)Nc1nnc2n1CCS2,?,4.6%,-2.4%,.,.,i
CCc1cc(C(=O)Cc2ccccn2)c(O)cc1O,i,-9.8%,-6.6%,2.0%,-1.5%,i
COc1cc(OC)c(NS(=O)(=O)c2c(C)nc3sc(C)cn3c2=O)cc1Cl,i,14.6µM*,?,.,.,i
Cc1ccc(-c2nc3ccc(C)cn3c2Cc2ccsc2)cc1,i,14.6µM*,?,?,?,i
CCCCN(c1ccccc1)c1ncnc2c1cnn2-c1cccc(C)c1,i,-12.5%,-21.7%,.,.,i
Cc1c(Cl)cc(-n2cnnn2)cc1[N+](=O)[O-],i,-28.7%,-29.3%,-0.7%,-9.0%,i
O=C(NC1CC1)[C@@H]1C[C@H](Sc2nc3ccccc3[nH]2)CN1CC1CCCCC1,.,?,-9.4%,.,.,.
CCC1Oc2ccc(C)cc2N(CC(=O)N(Cc2ccc3c(c2)OCO3)CC2CCCO2)C1=O (stereo not drawn),6.51µM*,?,?,-0.5%,-9.3%,i
FC(F)(F)c1ccc(C2[C@H]3CN(CC4CCCCC4)[C@H](c4ccccc4)C34CC2(c2cccnc2)C4)cc1 (stereo partly drawn),i,16.4µM*,?,2.4%,1.0%,i
COc1ccc(OC)c(C2=NNC(=NCc3ccc4c(c3)OCO4)SC2)c1,i,?,?,-3.8%,-25.7%,i
Cc1cc(NC(=O)c2ccc(F)cc2F)n(-c2nc3ccccc3[nH]2)n1,i,-15.8%,?,2.6%,9.3%,i
CCN(CC)S(=O)(=O)c1ccc(Oc2ccccc2OC)cc1,i,?,18.4µM*,-3.6%,-20.9%,i
CC(=O)Nc1ccc(C(=O)Nc2nc(-c3ccccn3)cs2)cc1,i,14.6µM*,16.4µM*,-7.4%,-5.4%,i
CCOC(=O)c1c(C)[nH]c(C(=O)OC(C)C(=O)NC2(C#N)CCCCC2)c1C (stereo not drawn),i,?,?,1.9%,1.4%,i
CCc1cc(C(=O)Nc2cnn(Cc3ccccc3C)c2)no1,?,?,?,.,.,i
COc1ccc(C2C(=O)N(C3CCCCC3)CC(=O)N2CCC2=CCCCC2)cc1 (stereo not drawn),.,16.4µM*,?,.,.,.
COC(=O)c1c(NC(=O)c2cc3nc(-c4ccc(Br)cc4)cc(C(F)(F)F)n3n2)sc2c1CCCC2,i,?,?,.,.,i
SMILES,KB-V1 MDR tox,TDP1 cell noCPT,TDP1 cell CPT,HT1080-NT tox,HT1080 IDH1KD tx,KB-3-1 cytotox
Cc1ccc(NC(=O)C(NS(=O)(=O)c2ccc3c(c2)CCC(=O)N3)c2ccccc2)cc1C (stereo not drawn),i,13µM*,?,.,.,i
CCOC(=O)c1scc(-c2ccc(C)cc2)c1S(=O)(=O)Nc1cc(Cl)ccc1OC,i,3.26µM*,5.8µM*,.,.,i
COc1cc(OC)c(NC(=O)NCCn2nnc3cc(S(=O)(=O)N(C)C)ccc32)cc1Cl,i,-19.2%,-1.8%,.,.,i
Cc1ccc(Nc2nnc(-c3ccc(C)c(S(=O)(=O)N4CCN(C)CC4)c3)c3ccccc23)c(C)c1,i,6.51µM*,7.31µM*,.,.,i
COc1cccc(CNC(=O)c2cc3c(C)nc4ccccc4c3o2)c1,?,18.4µM*,23.1µM*,0.1%,-16.3%,?
CCOC(=O)c1cc(-c2ccccc2)sc1NC(=O)C(C)C,i,?,-29.8%,19.3%,12.2%,i
CCCC(=O)Nc1ccccc1-c1nnc(SCC)[nH]c1=O,?,12.1%,-0.7%,7.9%,0.6%,i
CCOC(=O)Cn1c(=O)n(-c2ccccc2OC)c2nc(-c3ccc(C(C)C)cc3)nc(C(N)=O)c21,i,.,.,.,.,i
CCOC(=O)C1=C(NC#N)OC(C)=C(C)C1c1ccc(O)cc1 (stereo not drawn),i,20.6µM*,23.1µM*,2.0%,-0.8%,i
Cc1ccc(NC(=O)CCCc2nnc3n(C)c(=O)c4sccc4n23)cc1F,i,?,?,.,.,i
COc1cc(NC(=O)c2ccc(OCc3c(C)noc3C)c(OC)c2)cc(OC)c1,i,13µM*,?,1.8%,0.0%,i
CN1C=CC(=O)[C@@H](OC(=O)Nc2ccc(Br)cc2)[C@H]1c1ccccc1Br,i,14.6µM*,?,-20.8%,-18.7%,i
